# In PMC4336329 (PLoS ONE, 2015):
# About 14,000 (4.5%) of roughly 310,000 compounds showed an effect of 50% or more. Effects have a minus sign here. This is one part of a sample in which strong results are shown more often than they occur.
# Target: human ether-à-go-go-related gene (hERG) potassium channel (human, UniProt Q12809)
# Test: primary screen, population patch clamp on CHO cells stably expressing hERG; higher = less effect of the substance
# 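Note: peak tail current of the secondary pulse compared with the same well before compound.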
# Sequence of human ether-à-go-go-related gene (hERG) potassium channel (Q12809 whole entry, looked up): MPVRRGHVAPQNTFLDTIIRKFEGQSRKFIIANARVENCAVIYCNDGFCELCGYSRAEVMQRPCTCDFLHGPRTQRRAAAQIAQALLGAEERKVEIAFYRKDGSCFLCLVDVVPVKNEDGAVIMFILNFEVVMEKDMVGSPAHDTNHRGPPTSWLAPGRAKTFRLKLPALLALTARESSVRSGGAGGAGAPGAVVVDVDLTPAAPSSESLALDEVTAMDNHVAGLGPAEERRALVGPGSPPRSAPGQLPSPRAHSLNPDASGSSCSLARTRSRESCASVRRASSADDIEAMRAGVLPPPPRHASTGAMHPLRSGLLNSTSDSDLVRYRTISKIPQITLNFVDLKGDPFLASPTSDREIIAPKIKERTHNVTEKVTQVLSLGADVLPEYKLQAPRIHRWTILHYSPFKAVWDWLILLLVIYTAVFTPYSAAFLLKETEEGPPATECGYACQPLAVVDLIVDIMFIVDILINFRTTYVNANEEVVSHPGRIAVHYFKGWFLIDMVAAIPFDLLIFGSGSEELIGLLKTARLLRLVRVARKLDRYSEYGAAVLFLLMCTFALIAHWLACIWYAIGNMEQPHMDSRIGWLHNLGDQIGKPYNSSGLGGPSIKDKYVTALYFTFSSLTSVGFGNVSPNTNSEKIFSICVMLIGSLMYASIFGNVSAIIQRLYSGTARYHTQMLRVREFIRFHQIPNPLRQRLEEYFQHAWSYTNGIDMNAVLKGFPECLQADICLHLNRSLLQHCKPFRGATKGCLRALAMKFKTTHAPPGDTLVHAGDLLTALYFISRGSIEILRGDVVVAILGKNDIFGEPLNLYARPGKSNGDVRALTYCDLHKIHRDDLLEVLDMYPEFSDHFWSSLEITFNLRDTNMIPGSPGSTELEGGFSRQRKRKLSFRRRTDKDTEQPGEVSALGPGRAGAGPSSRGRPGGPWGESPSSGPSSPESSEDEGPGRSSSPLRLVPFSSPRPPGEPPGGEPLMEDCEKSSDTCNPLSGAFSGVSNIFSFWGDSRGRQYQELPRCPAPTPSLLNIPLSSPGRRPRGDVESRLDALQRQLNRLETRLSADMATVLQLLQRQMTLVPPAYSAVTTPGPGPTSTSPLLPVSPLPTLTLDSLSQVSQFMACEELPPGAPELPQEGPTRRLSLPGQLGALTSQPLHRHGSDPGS
row,SMILES,"hERG current change (%, negative = inhibition) at 10uM"
1,CCCc1cc(=O)oc2c3c(cc(OCC(=O)NCc4ccncc4)c12)OC(C)(C)CC3,-65%
2,CCOC(=O)c1cc2occc2n1CC(=O)N1CCN(C(=O)c2ccco2)CC1,-36.8%
3,C=CCNC(=O)CSc1nnc(-c2cccs2)o1,-0.265%
4,Cc1cccc(N(CC(O)CN2CCCC2)S(=O)(=O)c2ccccc2)c1 (stereo not shown),-57%
5,O=C1CC(c2ccco2)CC(O)=C1C=NCCN1CCNCC1 (stereo not shown),2.1%
6,Nc1cc(=O)[nH]c(SCc2nnnn2-c2ccc(Cl)cc2)n1,4.04%
7,COc1ccc(CN(C)C(=O)Cc2ccc(S(=O)(=O)N3CCOCC3)s2)cc1OC,7.58%
8,C=CCNC(=O)c1onc(CSc2ccc(Cl)cc2)c1C(=O)NCC=C,-36.6%
9,Cn1c(SCC(=O)NCc2ccco2)nc2ccccc2c1=O,-23.6%
10,O=C(NCc1ccccc1)C1=C[C@H](c2coc3ccccc3c2=O)C[C@H](OCCCCO)O1,-55.4%
11,Cc1cc(C)c(S(=O)(=O)N2CCN(c3ccccc3)CC2)c(C)c1,16.5%
12,CC(=O)c1ccc(S(=O)(=O)N2CCN(CC(=O)NC(=O)NC3CCCCC3)CC2)cc1,-16.8%
13,CCOC(=O)Nc1cccc(C(=O)O)c1,8.63%
14,O=[N+]([O-])c1cc(Cl)c(O)c(-[n+]2c(-c3ccccc3)cc(-c3ccccc3)cc2-c2ccccc2)c1.[O-][Cl+3]([O-])([O-])[O-],-38.7%
15,CCOC(=O)[C@H]1[C@H]2COc3cc(OC)ccc3[C@@H]2N2C(=O)CN(Cc3ccccc3)C(=O)[C@@]12C,-8.34%
16,Cc1ccc(C)c(N(CC(=O)NC(C)(C)C)C(=O)CCC(=O)Nc2nccs2)c1,2.56%
17,CC(C)CN(C(=O)COc1ccc(Br)cc1C=O)C1CCS(=O)(=O)C1 (stereo not shown),-25.4%
18,C(=N\Nc1nc(-c2ccccn2)nc2ccccc12)/c1ccccc1,12.3%
19,CSCC[C@H](NC(=O)C(C)Oc1ccc(Cl)cc1)c1nc2ccccc2[nH]1 (stereo partly shown),-7.16%
20,O=C(Cc1ccc(S(=O)(=O)N2CCCC2)s1)N1CCN(c2ccc(F)cc2)CC1,-56.2%

row,SMILES,"hERG current change (%, negative = inhibition) at 10uM"
1,Cc1ccc(C)c(NC(=S)NC(C)C(c2ccccc2)N2CCN(C)CC2)c1 (stereo not shown),-48%
2,O=C(c1cccc(S(=O)(=O)N2CCOCC2)c1)N(Cc1ccc(F)cc1)Cc1ccco1,-88.4%
3,Cc1cccc(NC(=O)Nc2ccc(S(N)(=O)=O)cc2)c1,13.4%
4,O=C1C2C3C=CC(C4CC34)C2C(=O)N1CCc1ccccc1 (stereo not shown),3.23%
5,CC(C)(C)OC(=O)CNC(=O)c1nc[nH]c1C(=O)N1CCN(C(=O)OC(C)(C)C)CC1,-15.8%
6,COc1ccc(C)cc1NC(=O)NC1CCCCCCC1,21%
7,COc1cccc(CN2CCN(Cc3cccc4nonc34)CC2CCO)c1 (stereo not shown),-66.3%
8,CCOc1ccc(CN2CCC(n3nccc3NC(=O)CCCc3ccccc3)CC2)cc1,-78.2%
9,CCOc1ccccc1C(=O)Nc1ccc2nc(N3CCN(c4ncccn4)CC3)cc(C)c2c1,-8.08%
10,Cc1ccc(S(=O)(=O)CCC(=O)Nc2ccc3c(c2)OCO3)cc1,-16%
11,Cc1ccc(C)n1-c1cccc(S(=O)(=O)N2CCOCC2)c1,7.55%
12,COc1ccc(/C(O)=C2/C(=O)C(=O)N(CCN(C)C)C2c2cccnc2)cc1C (stereo not shown),1.58%
13,Cc1cnc(C(=O)OCC(=O)Nc2c(Cl)cc(Cl)cc2Cl)cn1,12.7%
14,COc1ccc(/C=C(/NC(=O)c2ccccc2)C(=O)NCc2ccncc2)cc1,-44.5%
15,CCCCNC(=O)Cn1nc(-c2ccc(C)cc2)ccc1=O,-1.13%
16,CCC(Cc1ccccc1)NC(=O)c1ccc2nc(N3CCOCC3)sc2c1 (stereo not shown),-46.5%
17,CCN(CC)c1ccc(/C=N/NC(=O)Cc2cccs2)cc1,-16.6%
18,CCN(CC)CCC(c1ccc(OC)cc1)c1c(O)cc(OC)cc1OC (stereo not shown),-66.4%
19,CCS(=O)(=O)N1CCN(c2ccnc3cc(Cl)ccc23)CC1,-73.2%
20,COC/C=C/C1=CC2=CC(=O)C(C)(OC(=O)c3cnc4ccccc4n3)C(=O)C2=CN1c1ccc(OC)cc1 (stereo not shown),-4.95%

row,SMILES,"hERG current change (%, negative = inhibition) at 10uM"
1,COc1ccccc1C(=O)NCCC(=O)NCC(c1ccco1)N1CCCC1 (stereo not shown),13.7%
2,CCOc1ccc(C(=O)NCC(=O)NC(C)c2ccc(-n3ccnc3)cc2)cc1OCC (stereo not shown),-77.4%
3,CN(CCc1ccccc1)C1CCCN(S(=O)(=O)CC(F)(F)F)C1 (stereo not shown),-3.61%
4,Cc1nc(Cl)c(C(=O)Nc2cccc(F)c2)c(C)c1Cl,-5.95%
5,Cl.OCCN1CCN(CC(O)COCC2COc3ccccc3O2)CC1 (stereo not shown),33.4%
6,CCOc1ccccc1CN1CCN(CC2=Cc3cc(OC)ccc3OC2)CC1CCO (stereo not shown),-83.3%
7,COc1ccc(/C=N/n2c(C3CCCCC3)n[nH]c2=S)c(OC)c1,23.6%
8,CN(C)CCNC(=O)Cn1ccc2cc(S(=O)(=O)N3CCCCCC3)ccc21,-25.4%
9,COc1cccc(OCCCCN2CC(C)OC(C)C2)c1.O=C(O)C(=O)O (stereo not shown),-4.73%
10,Cc1ccc(C(=O)NCCn2cc(SCC(=O)Nc3nnc(C)s3)c3ccccc32)cc1,-3.05%
11,COc1ccc(CN2CCN(C(=O)c3cccs3)CC2)cc1.O=C(O)C(=O)O,-7.86%
12,COc1cccc(CNC(=O)CN2C(=O)COc3ccc(S(=O)(=O)N4CCCCCC4)cc32)c1,24.8%
13,COc1ccc(Nc2nc3ccccc3n3nnnc23)cc1,-7.93%
14,O=C(Cn1c(-c2ccccc2)noc1=O)NCc1ccccc1,6.47%
15,Oc1c(CN2CCOCC2)cc(-c2ccccc2)cc1CN1CCOCC1,-12.7%
16,COc1ccccc1Oc1ccc2c(c1)C(=O)N(c1ccccc1)C2=O,-3.59%
17,O=C1OC(c2ccc(Cl)cc2)=C/C1=C/c1cccnc1,23.3%
18,COc1ccc2c(C(=O)c3ccc(Cl)cc3)n(CCCC(N)=O)[n+]([O-])c2c1,-55.5%
